The nature of assay [1]: Primary qHTS for small molecule stabilizers of the endoplasmic reticulum resident proteome: Secreted ER Calcium Modulated Protein (SERCaMP) assay (AID 1508630). The settings on record: SH-SY5Y GLuc-SERCaMP (Gaussia luciferase released on ER calcium loss) secretion, thapsigargin, luminescence; series mostly up to 38.4 µM. In outline:
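GLuc-SERCaMP-expressing SH-SY5Y cells, pretreated 16 h with compound, are challenged with thapsigargin to empty ER calcium stores; after 4 h, coelenterazine is added directly to the medium and luminescence is imaged.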

Assay [2] is described as follows: Counterscreen qHTS for small molecule stabilizers of the endoplasmic reticulum resident proteome: GLuc-NoTag assay (AID 1508627). The following applies: Gaussia luciferase NoTag secretion counterscreen, luminescence, thapsigargin 100 nM for final 4 h; series mostly up to 76.4 µM. In outline: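 Luminescence of Gaussia luciferase secreted into the medium (coelenterazine, 0.07x final, unlysed cells) was the read-out. Human SH-SY5Y neuroblastoma cells constitutively secreting untagged GLuc received compound for 19 h, then 100 nM thapsigargin for 4 h.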
On the technique in general: Counterscreens check selectivity or assay interference.

The target in another assay is Papain (Carica papaya) (UniProt P00784). The assay is described as follows: Primary qHTS assay for inhibitors of the protease papain (AID 1645873).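 Also: papain turnover of Z-FR-AMC read as the AMC fluorescence gain over 10 min.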 The settings on record: papain Z-FR-AMC cleavage, AMC fluorescence; series mostly up to 49.8 µM. (Quantitative high-throughput screening tests each substance at several concentrations.)
Assay [3] in a line: Confirmatory qHTS for small molecule stabilizers of the endoplasmic reticulum resident proteome: Secreted ER Calcium Modulated Protein (SERCaMP) assay (AID 1508628). Also: nearly all actives have a fitted effect of over 40% in size. The following applies: SERCaMP secreted luciferase ER calcium/proteostasis reporter; series mostly up to 76.3 µM. In outline:
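SH-SY5Y cells stably expressing GLuc-SERCaMP, treated 16 h with compound (primary 1.53, 7.67, 38.3 uM; confirmation 11 concentrations, up to 76.6 uM), then 100 nM thapsigargin for 4 h. Secreted Gaussia luciferase in medium read by coelenterazine luminescence.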

A short description of assay [4]: Cell Viability qHTS for small molecule stabilizers of the endoplasmic reticulum resident proteome (AID 1508629).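 Also: compound exposure about 46 h in total before the viability read.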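 As to max response: human SH-SY5Y neuroblastoma cells carrying the GLuc-SERCaMP reporter; % is scaled to controls: 0 for no effect and ±100 for the full control effect.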 The settings on record: cell viability counter-screen, 100 nM thapsigargin for final 4 h.
Assay [5] is described as follows: A High-Content qHTS Against Drug Library for the Identification of Small Molecules that Inhibit DYT1 Early Onset Primary Dystonia-Associated Cell Pathology (AID 1645839; calls by dose curve). The following applies: HEK293 Flp-In EGFP-delE TorsinA, punctate imaging, 48 h; series mostly up to 46.1 µM. In outline:
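In this high-content image screen, delE TorsinA mislocalization in inducible Flp-In 293 cells is scored as %pathology, with cell count serving as the counterscreen. Compound exposure lasts 48 h under tetracycline induction in reduced-serum medium.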

Assay [6] concerns the target Cytochrome P450 2D6 (Homo sapiens) (UniProt P10635). The assay is described as follows: Cytochrome P450 family 2 subfamily D member 6 (CYP2D6) small molecule antagonists: luciferase biochemical (cell-free) qHTS assay (AID 1645840; active = well fitted curve in the direction sought with a large enough effect in the repeat runs; an effect the other way counts as inactive or inconclusive; also: nearly all actives have a fitted effect of over 55% in size). The following applies: P450-Glo CYP2D6 enzyme, luciferin luminescence, 1 h; series mostly up to 57.4 µM. In outline:
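P450-Glo luminescent screen: recombinant CYP2D6 enzyme–proluciferin substrate mix preincubated with compound 10 min at room temperature, then NADPH regeneration added for 1 h at room temperature. Detection reagent added for 20 min; luciferin light read as relative luminescence units.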

Assay [7] addresses Cytochrome P450 2C9 (Homo sapiens) (UniProt P11712). Kind of assay: Cytochrome P450 family 2 subfamily C member 9 (CYP2C9) small molecule antagonists: luciferase biochemical (cell-free) qHTS assay (AID 1645842; active = well fitted curve in the direction sought with a large enough effect in the repeat runs; an effect the other way counts as inactive or inconclusive; also: nearly all actives have a fitted effect of over 55% in size). The following applies: P450-Glo CYP2C9 enzyme assay, luciferin luminescence; series mostly up to 57.4 µM. In a few lines: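 Luminescence, after 20 min with luciferin detection reagent, reflected CYP2C9 turnover during a 1 h NADPH-driven reaction at 37C. Enzyme-substrate mix contained 0.4% bovine serum albumin and was preincubated with compound 10 min at room temperature.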

SMILES strings stand for the structures. Values joined by “and” are separate entries in the source; they are usually repeats but may differ in a detail not shown here. Identical values can stand only once. Inconclusive results are not listed. Some compounds were tested as several samples or in several runs, with calls that do not always agree. Active and inactive are the calls of the source. Unless noted, calls follow the shape of the dose curve; as a rule, active = well fitted curve in the direction sought with a large enough effect; inconclusive = small, poorly fitted or top-dose-only effect, or another doubt; inactive = no such curve, though single readings can be large; an effect the other way counts as inactive or inconclusive.
Potency is read from the fitted curve at half-maximal effect.

Cytochrome P450 2D6 (Homo sapiens), sequence (P10635 whole entry, looked up): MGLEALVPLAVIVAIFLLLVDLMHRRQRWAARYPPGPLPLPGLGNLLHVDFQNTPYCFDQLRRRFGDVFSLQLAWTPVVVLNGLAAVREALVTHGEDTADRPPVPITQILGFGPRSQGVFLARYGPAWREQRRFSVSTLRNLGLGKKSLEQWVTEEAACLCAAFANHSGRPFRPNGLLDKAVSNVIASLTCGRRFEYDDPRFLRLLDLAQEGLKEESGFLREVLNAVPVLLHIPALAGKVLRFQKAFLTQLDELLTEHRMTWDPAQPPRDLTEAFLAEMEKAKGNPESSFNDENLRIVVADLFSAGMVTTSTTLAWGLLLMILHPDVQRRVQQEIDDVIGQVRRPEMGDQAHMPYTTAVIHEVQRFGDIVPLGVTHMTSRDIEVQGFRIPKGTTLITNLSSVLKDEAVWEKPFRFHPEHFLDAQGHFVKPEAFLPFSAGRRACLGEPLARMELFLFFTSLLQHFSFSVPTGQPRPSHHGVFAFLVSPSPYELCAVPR
Papain (Carica papaya), sequence (P00784 whole entry, looked up): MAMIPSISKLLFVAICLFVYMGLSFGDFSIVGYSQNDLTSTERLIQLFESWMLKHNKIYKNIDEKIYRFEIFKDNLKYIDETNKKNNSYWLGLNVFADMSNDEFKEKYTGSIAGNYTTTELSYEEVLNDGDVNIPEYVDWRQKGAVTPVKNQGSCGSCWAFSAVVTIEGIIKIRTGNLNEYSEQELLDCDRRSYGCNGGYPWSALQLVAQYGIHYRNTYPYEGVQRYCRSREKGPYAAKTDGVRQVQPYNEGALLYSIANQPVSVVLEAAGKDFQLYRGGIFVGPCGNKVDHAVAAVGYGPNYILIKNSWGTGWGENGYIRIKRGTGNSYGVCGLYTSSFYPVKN
Cytochrome P450 2C9 (Homo sapiens), sequence (P11712 whole entry, looked up): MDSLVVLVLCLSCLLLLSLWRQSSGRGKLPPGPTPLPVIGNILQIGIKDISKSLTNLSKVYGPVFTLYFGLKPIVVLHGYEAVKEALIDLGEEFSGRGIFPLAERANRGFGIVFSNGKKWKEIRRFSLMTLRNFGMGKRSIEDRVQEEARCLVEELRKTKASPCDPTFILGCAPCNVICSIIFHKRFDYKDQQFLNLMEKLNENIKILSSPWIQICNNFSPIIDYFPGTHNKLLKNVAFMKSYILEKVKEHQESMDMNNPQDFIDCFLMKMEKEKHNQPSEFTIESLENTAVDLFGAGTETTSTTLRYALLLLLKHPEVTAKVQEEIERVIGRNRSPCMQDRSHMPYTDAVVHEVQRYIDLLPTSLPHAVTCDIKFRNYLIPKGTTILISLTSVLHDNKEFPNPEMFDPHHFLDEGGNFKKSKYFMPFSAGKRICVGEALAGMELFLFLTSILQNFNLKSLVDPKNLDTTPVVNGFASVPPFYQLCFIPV

On to `O=c1[nH]c2cc(Cl)c(Cl)cc2[nH]c1=O`, for which the Potency entry in assay [1] is “inactive”.

Turning to `CN1[C@@H](CC(=O)c2ccccc2)CCC[C@H]1C[C@H](O)c1ccccc1`, the Potency result (in assay [2]; with Papain (Carica papaya)) was “inactive” in each case.

For the compound `C[N+]1(C)C2CC(OC(=O)[C@H](CO)c3ccccc3)CC1C1OC12` (stereo partly specified), the Potency result in assay [2] and in assay [3] was “inactive” each time. Further, the max response in assay [4] was 12% (inactive). Also, in the assay with Papain (Carica papaya), the Potency is 1.12 µM (active) and inactive.

`O=C1CN(/N=C/c2ccc(-c3ccc([N+](=O)[O-])cc3)o2)C(=O)N1`: in assay [2], the Potency result was “inactive”. The Potency in assay [3] was 11.2 µM (active). Moreover, in assay [4], the max response was 25.5% (inactive).

For the compound `CCCCCCCCCCCCCCCCCCNC(=O)OCC(COP(=O)([O-])OCC[n+]1ccsc1)OC` (stereo unspecified), in assay [1], the Potency result was “inactive”.

As for `Oc1cc(O)cc(/C=C/c2ccc(O)c(O)c2)c1`, the Potency result in assay [3] is “inactive”. For the same compound, the Potency with Papain (Carica papaya) was 22.4 µM (active).

Regarding `N#C/C(=C\c1c[nH]c2ccccc12)C(=O)c1ccc(O)c(O)c1`, the Potency result in assay [2] is “inactive”. Moreover, in assay [3], the Potency is 12.6 µM (active).

Take `COc1cc(NC(C)CCCN)c2ncccc2c1` (stereo unspecified): the Potency in assay [2] is 44.7 µM (active). Further, the Potency entry in assay [3] was “inactive”.

Consider `COc1cc(/C=C/C(=O)CC(=O)/C=C/c2ccc(O)c(OC)c2)ccc1O`, for which the Potency result in assay [3] is “inactive”.

As to `Cc1c(C(=O)O)c(O)cc2c1C(=O)c1c(O)c([C@@H]3O[C@H](CO)[C@@H](O)[C@H](O)[C@H]3O)c(O)c(O)c1C2=O`, the Potency in assay [3] was 44.7 µM (active). Moreover, the Potency entry in assay [5] and in assay [6] was “inactive” each time.

In the case of `COc1ccc(/C=C/C(=O)Nc2ccccc2C(=O)O)cc1OC`, the Potency in assay [3] was 39.8 µM (active).

As to `CNCC[C@H](Oc1ccc(C(F)(F)F)cc1)c1ccccc1`, the Potency result (in assay [3]; in assay [1]; in the assay with Papain (Carica papaya)) was “inactive” in each case.

Take `NC(=S)c1ccc[n+]([C@@H]2O[C@@H](COP(=O)([O-])OP(=O)(O)OC[C@H]3O[C@@H](n4cnc5c(N)ncnc54)[C@H](OP(=O)(O)O)[C@@H]3O)C(O)C2O)c1` (stereo partly specified): the Potency result (in assay [2]; in assay [3]; with Papain (Carica papaya)) was “inactive” in each case.

As to `Fc1ccc(C(OCCCc2cnc[nH]2)c2ccc(F)cc2)cc1`, the Potency result in assay [2] and in assay [1] was “inactive” throughout. For the same compound, the max response in assay [4] was -7.37% (inactive).

Turning to `Cc1ccc(C(=O)O[C@H](C(=O)O)[C@@H](OC(=O)c2ccc(C)cc2)C(=O)O)cc1` (tested in a mixture with another compound), the Potency entry in assay [3] is “inactive”.

With `O=C(O)Cc1ccc2c(c1)C(=O)c1ccccc1CO2`, the Potency result in assay [2], in assay [3], in assay [5], in assay [6] and in assay [7] was “inactive” throughout. Further, the max response in assay [4] is 16.2% (inactive).

For the compound `N#C/C(=C\c1ccc(O)c(O)c1)C(=O)c1ccc(O)c(O)c1`, the Potency entry in assay [2] was “inactive”.

As for `CN(C)c1nc2c(Br)c(Br)c(Br)c(Br)c2[nH]1`, the Potency entry in assay [1] was “inactive”.

`CCCN(CC1CC1)c1nc(C)nc(Nc2c(Cl)cc(Cl)cc2Cl)c1Cl`: the Potency result (in assay [2]; in assay [3]; in assay [1]; in the assay with Papain (Carica papaya)) was “inactive” in each case. Besides, in assay [4], the max response is 17.8% (inactive).

Take `CN(C)c1ccc(N=NS(=O)(=O)O)cc1`: in assay [3], the Potency result is “inactive”. Besides, in assay [4], the max response is 4.58% (inactive). Besides, the Potency in assay [6] is 2.37 µM (active); in assay [7] it was 0.728 µM (active).

On to `O=C(c1ccc(Cl)cc1)N1CCN(c2ccc([N+](=O)[O-])c3ncccc23)CC1`, for which the max response in assay [4] is 3.83% (inactive). Further, the Potency result with Papain (Carica papaya) was “inactive”.

In the case of `CC(C)OC(=O)c1cc(C(=O)OC(C)C)cc([N+](=O)[O-])c1`, the Potency result in assay [2] and in assay [5] was “inactive” throughout. Besides, the Potency in assay [6] was 3.73 µM (active); in assay [7], 0.748 µM (active).

For `N=C1N=C(N)c2cc3ccccc3cc21`, the Potency in assay [2] was 89.1 µM (active); in assay [4], 39.8 µM (active); in assay [5], 35.5 µM (active); in assay [6], 31.7 µM (active). Further, the Potency result in assay [7] was “inactive”.

As for `NCCO`, the Potency result in assay [2], in assay [5], in assay [6] and in assay [7] was “inactive” throughout.

As to `C=C[C@H]1CN2CC[C@@H]1C[C@@H]2[C@@H](O)c1ccnc2ccc(OC)cc12`, the Potency is 3.98 µM (active) in assay [2] and 31.6 µM (active) in assay [3].

`O=C(/C=C/c1ccc(O)cc1)c1ccc(O)cc1O`: the Potency entry (in assay [2]; in assay [1]; in the assay with Papain (Carica papaya)) was “inactive” in each case.

For the compound `Cn1cc(C2=C(c3ccc(Cl)cc3Cl)C(=O)NC2=O)c2ccccc21`, the Potency in assay [2] was 0.447 µM (active); in assay [3], 39.8 µM (active). Moreover, the Potency result (in assay [1]; with Papain (Carica papaya)) was “inactive” throughout.

For `C=CCc1cccc(/C=N/NC(=O)CN2CCN(Cc3ccccc3)CC2)c1O`, in assay [1], the Potency entry is “inactive”.

Consider `CCCCCCCC/C=C\CCCCCCCC(=O)NCCO`, for which the Potency result (in assay [2]; in assay [3]; with Papain (Carica papaya)) was “inactive” in each case. Further, in assay [4], the max response was 21.6% (inactive). In assay [1], the Potency is 12.6 µM (active).

Regarding `CC1CN(S(=O)(=O)c2cccc3cnccc23)CCN1` (stereo unspecified), the Potency entry (in assay [2]; with Papain (Carica papaya)) was “inactive” throughout. Also, the max response in assay [4] was 32.3% (inactive).

`O=C(/C=C/c1ccc(O)c(O)c1)OCCc1ccccc1`: the Potency entry (in assay [2]; in the assay with Papain (Carica papaya)) was “inactive” in each case. Further, in assay [3], the Potency result is “inactive and 4.47 µM (active)”.

For the compound `O=C(Nc1ccccc1)c1cc([N+](=O)[O-])ccc1Cl`, the Potency result (in assay [2]; in assay [3]; in assay [1]; with Papain (Carica papaya)) was “inactive” in each case. Also, the max response in assay [4] was -26.2% (inactive).

On to `C=CC(=O)c1ccc(CCCCCC)cc1`, for which, in assay [1], the Potency result was “inactive”.

Source of the values: PubChem BioAssay (NCATS).
